HT1080NT lethal: qHTS for induction of synthetic lethality in tumor cells producing 2HG: qHTS for the HT-1080-NT fibrosarcoma cell line. HT-1080-NT fibrosarcoma viability, CellTiter-Glo ATP luminescence, 48 h. Potency, µM (doses to about 46.1 µM), for inactives: at the top dose activity, negative = less viability, usual class: cytotoxic. 360,000 compounds, 1.6% hits;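 also: NT is the 2HG producing partner of a matched IDH1 knockdown line; 0% = DMSO-treated cells and -100% = media-only wells without cells; nearly all actives have a fitted effect of over 55% in size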
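750 cells/well, RPMI + 5% FBS; 2 h settle, compound pin-transfer, 48 h at 37 degrees C. CellTiter-Glo 10 min RT, luminescence. Normalized to DMSO and media-only wells.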
KB-3-1 cytotox: qHTS assay for MDR1-selective chemotherapeutics: Primary screen using the parental adenocarcinoma cell KB-3-1; KB-3-1 viability, CellTiter-Glo ATP luminescence, 72 h; Potency, µM (top dose mostly 46.1 µM), most hits filed as cytotoxic; 400,000 compounds, 1.4% hits; also: nearly all actives have a fitted effect of over 60% in size
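Cytotoxicity in the drug-sensitive parental line KB-3-1 was scored as loss of CellTiter-Glo luminescence following 72 h incubation with compound. Values come from curve fitting of normalized concentration-response data.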
HT1080 IDH1KD tx: qHTS for induction of synthetic lethality in tumor cells producing 2HG: qHTS for the HT-1080-IDH1KD cell line. Potency, µM (highest dose often 46.1 µM), for the others: at the top dose activity, negative = toxicity, actives largely listed as cytotoxic. HT-1080 IDH1 knockdown viability, ATP luminescence, 48 h. 360,000 compounds, 2% hits. AID 686971, 2013;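 also: 0% = DMSO wells and -100% = cell-free medium wells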
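% activity derives from luminescence (CellTiter-Glo), normalised to DMSO and no-cell wells. HT-1080-IDH1KD cells, 750/well, had 48 h compound exposure at 37 °C.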
DT40 TDP1 CPT: qHTS for Inhibitors of human tyrosyl-DNA phosphodiesterase 1 (TDP1): qHTS in cells in presence of CPT; 420,000 compounds, 12% hits; chicken DT40 Tdp1-/-;hTDP1 cells + 20 nM CPT, ATP luminescence, 48 h; Potency, µM (titrated, usually from 46.2 µM), for the others: at the top dose activity change, negative = growth inhibition, hits mostly inhibitors; AID 686979, 2013; also: nearly all actives have a fitted effect of over 55% in size
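Chicken DT40 Tdp1-/- cells stably complemented with human TDP1 were seeded at 400 cells/well in medium containing 20 nM camptothecin, exposed to pin-transferred compounds, and grown at 37 °C for at least 48 hr. Viability was read as ATP luminescence.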
KB-V1 MDR tox: qHTS assay for MDR1-selective chemotherapeutics: Primary screen using the drug-selected MDR subline cells KB-V1. KB-V1 MDR cells viability, CellTiter-Glo, 72 h. Potency, µM (doses to about 46.1 µM), usual class: cytotoxic. 400,000 compounds, 3.4% hits. AID 1347076, 2019; also: nearly all actives have a fitted effect of over 60% in size
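Potencies derive from concentration-effect curves fitted to normalized luminescence (CellTiter-Glo) of KB-V1 cells treated for 72 h at 37 degrees C in phenol-red-free DMEM containing 10% FBS.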
TDP1 cell noCPT: qHTS for Inhibitors of human tyrosyl-DNA phosphodiesterase 1 (TDP1): qHTS in cells in absence of CPT; DT40 Tdp1-/- hTDP1 cells, no CPT, ATP luminescence, 48 h; Potency, µM (series often up to 46.2 µM), for inactives: top-dose activity change, negative = growth inhibition, most hits filed as inhibitors; 420,000 compounds, 15% hits; also: nearly all actives have a fitted effect of over 55% in size
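Stably hTDP1-transfected Tdp1-null chicken DT40 cells were treated with library compounds minus camptothecin and grown for at least 48 hr at 37 °C, after which cellular ATP was quantified by luminescence.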
* marks the source's active call; other numbers are inactive results; i = inactive; ? = inconclusive; / = not tested or not shown; [ ] = another dose, or the depositor's remark. Only some compounds are listed: those with a hit (about 19% of all), similar ones and a draw of the others. Calls follow the shape of the dose curve; as a rule, active = well fitted curve in the direction sought with a large enough effect; inconclusive = small, poorly fitted or top-dose-only effect, or another doubt; inactive = no such curve, though single readings can be large; an effect the other way counts as inactive or inconclusive. Unless noted, % is scaled to controls: 0 for no effect and ±100 for the full control effect; potency is read from the fitted curve at half-maximal effect.

SMILES	HT1080NT lethal	KB-3-1 cytotox	HT1080 IDH1KD tx	DT40 TDP1 CPT	KB-V1 MDR tox	TDP1 cell noCPT
CCOC(=O)C1=C(C)N=c2sc(=Cc3cc(Cl)c(OCC(=O)O)c(Cl)c3)c(=O)n2C1c1cccc(OC)c1 (configuration not stated)	25.9µM*	i	20.6µM*	16.4µM*	i	?
CCn1c2c(c(=N)c3c1CCC3)CCCC2	?	11.6µM*	-19.4%	?	?	9.2µM*
O=C(C[C@@H]1C[C@H]2c3cc(NC(=O)C4CCC4)ccc3O[C@H]2[C@@H](CO)O1)NCc1ccc(-c2ccccc2)cc1	?	?	?	18.4µM*	i	20.6µM*
O=C(CCSCCC(=O)Nc1c(F)c(F)c(F)c(F)c1F)Nc1c(F)c(F)c(F)c(F)c1F	1.3%	i	-1.7%	-18.7%	i	?
CC(=O)N1CCc2c(sc(NC(=O)c3ccc([N+](=O)[O-])o3)c2C(N)=O)C1	6.51µM*	i	5.8µM*	3.66µM*	i	7.31µM*
COc1ccccc1CN1CCCC(n2cc(C(=O)N3CCCC3)nn2)C1 (configuration not stated)	/	/	/	41.9%[9.04 µM]	/	?
Cc1ccc(SC(=O)COc2ccccc2C)cc1	5.8%	i	10.0%	13µM*	i	?
CC1(C)CC(=O)C(C=Nc2ccc(O)c(N=CC3=C(O)CC(C)(C)CC3=O)c2)=C(O)C1	0.4%	i	0.9%	16.4µM*	i	?
CC(=O)c1cn(CC(=O)NCc2ccc3c(c2)OCO3)c2ccccc12	?	i	-25.4%	13µM*	?	13µM*
O=C(NCC1CC1)C1Cc2c(-c3cccc(F)c3)ccnc2O1 (configuration not stated)	?	i	5.6%	-8.4%	i	?
Cc1noc(C)c1S(=O)(=O)N(C)C[C@H]1Oc2c(NC(=O)NC(C)C)cccc2C(=O)N([C@H](C)CO)C[C@@H]1C	1.7%	i	-0.7%	-6.9%	i	-10.1%
CCCCCCC[n+]1ccc(/C=C/c2c(C)[nH]c3ccccc23)c2ccccc21	/	8.2µM*	/	1.26µM*	?	1.26µM*
Cc1ccc(C(=O)Cc2ccccc2)c(O)c1	14.0%	i	12.4%	2.3%	i	-6.6%
Cc1cccc(C)c1NC(=O)CN1CCN(CC(=O)NCC2(N3CCCCC3)CCCCC2)CC1	6.3%	i	0.9%	-2.6%	i	12.3%
Cc1nc(N2CCN(c3ccccc3O)CC2)c2c(-c3ccccc3)csc2n1	-27.0%	?	?	?	i	16.4µM*
CCCn1c(N)c(C(=O)CSc2nnc(Cc3ccccc3)o2)c(=O)n(C)c1=O	-16.8%	i	?	?	10.3µM*	23.1µM*
COc1ccc(S(=O)(=O)N2CCN(CC(=O)NC3CC3)CC2)cc1	8.6%	i	11.0%	-0.4%	i	-10.4%
Cc1ccc(OCCN2C(=O)C(=O)c3cc(C)ccc32)cc1	-26.8%	?	?	0.92µM*	?	?
O=[N+]([O-])c1cc(/C=N/N/C(=N/c2ccccn2)c2ccccn2)ccc1O	?	?	?	3.26µM*	?	4.61µM*
OCC[C@@H]1C[C@H](O)[C@@H](O)[C@@]2(OCCCc3cc(Cl)ccc32)O1	-0.4%	i	23.7%	-3.6%	i	-3.2%
CCOC(=O)c1c(C)oc2c1c(C=NC1CCS(=O)(=O)C1)c(O)c1ccccc12 (configuration not stated)	9.8%	?	2.4%	23.1µM*	?	20.6µM*
ClC(Cl)(Cl)C1=NCc2nnn(Cc3ccccc3)c2N1	0.8%	i	15.1%	-4.8%	i	-1.5%
CN(C)c1cccc(-c2cc(N3CCC(C(N)=O)CC3)ncn2)c1	/	?	/	/	i	/
Cc1ccc(-c2nc3sc4c(c3c(=O)n2N)CC(C)(C)OC4)cc1	28.6%	?	16.0%	-16.6%	i	?
CNC[C@H](O)[C@@H](O)[C@H](O)[C@H](O)CO	/	/	/	-0.5%	/	-10.3%
SMILES	HT1080NT lethal	KB-3-1 cytotox	HT1080 IDH1KD tx	DT40 TDP1 CPT	KB-V1 MDR tox	TDP1 cell noCPT
Cc1cccc(NC(=O)Cn2cc(C=O)c3ccccc32)c1	2.2%	i	-8.3%	?	i	?
COc1ccc(-n2nc([N+](=O)[O-])c(=NCCc3ccccc3)n2O)cc1	-2.1%	i	0.4%	16.4µM*	?	?
O=C(C[n+]1cc(-c2ccccc2)n2c1CCC2)Nc1nc(-c2ccccc2)cs1	0.1%	16.4µM*	-10.2%	?	i	23.1µM*
CC1CCc2nc(NC(=O)CCSc3ccccc3)sc2C1 (configuration not stated)	-1.3%	i	10.2%	-6.9%	i	-9.8%
CC(NC(=O)Nc1ccccc1Cl)c1ccc2c(c1)OCO2 (configuration not stated)	0.4%	i	-17.1%	-5.5%	i	0.7%
CCN(C(=O)c1cnc(N2CCOCC2)c2ccccc12)c1cc(C)ccc1C	/	i	/	23.1µM*	i	?
Cc1ccc(S(=O)(=O)N2CCN(C(=O)c3cc(-c4cccs4)nn3-c3ccccc3)CC2)cc1	-0.5%	i	-0.2%	13µM*	4.61µM*	18.4µM*
CCn1c(=O)c2c(cnn2C)c2ccccc21	-1.4%	i	-0.5%	7.31µM*	i	?
Cc1ccc(N2C(=O)CCSC23C(=O)N(Cc2ccc(F)cc2)c2ccccc23)cc1 (configuration not stated)	/	i	/	8.2µM*	?	8.2µM*
Cc1ccc(N2CC(C(=O)Nc3ccccc3C(=O)NC3CCCCC3)CC2=O)cc1 (configuration not stated)	5.7%	i	-0.4%	1.3%	3.66µM*	-7.3%
O=C(OCCN1CCCCC1)c1ccccc1Cl	-0.5%	i	1.1%	-19.9%	i	5.1%
CCOC(=O)c1ccc(NC(=O)N2CCN(Cc3cccc(F)c3)CC2)cc1	-27.9%	i	?	?	18.4µM*	-28.0%
CC1(C)CC(=O)C(C=Nc2cccnc2)=C(O)C1	8.2%	i	-4.0%	-13.2%	i	-14.2%
COc1cccc(C2=NOC(C(=O)N3CCN(Cc4ccccc4)CC3)C2)c1OC (configuration not stated)	0.4%	i	0.8%	?	5.8µM*	?
Brc1cccc(-c2nnc3sc(CN4CCCCC4)cn23)c1	-2.1%	i	-16.6%	?	?	?

Source: PubChem
